Experimental data: a collection of fitness landscapes (doi:10.1016/j.celrep.2020.107928)
Over roughly 81,000 sequences, “one-hybrid fitness for binding NBS DNA” has its median near -0.1; the highest 2% begin near 0.36. This is one part of a sample in which the highest values are shown more often than they occur.

B1: Caulobacter ParB omega fusion; a variant is named by its letters at X, in order, B8GW30 (parent)
chain: MESVVVGEPGMSEGRRGLGRGLSALLGEVDAAPAQAPGEQLGGSREAPIEILQRNPDQPRRTFREEDLEDLSNSIREKGVLQPILVRPSPDTAGEYQIVAGERAWRAAQRAGLKTVPIMVRELDDLAVLEIGIIENVQRADLNVLEEALSYKVLMEKFERTQENIAQTIGKSXSHVANXMRLLXLPDEVQSYLVSGELTAXHARAIAAAADPVALAKQIIEGGLSVRETEALARKAPNLSAGKSKGGRPPRVKDTDTQALESDLSSVLGLDVSIDHRGSTGTLTITYATLEQLDDLCNRLTRGI

Variants of: B1
Experiment: one-hybrid fitness for binding NBS DNA (the Noc-binding site; scaled: cognate 1, non-cognate 0); higher = stronger binding
Conditions: with NBS DNA site
Outline: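 The reporter was HIS3, with the binding site 19 bp from the promoter, in E. coli USO used for bacterial one-hybrid selection of Caulobacter ParB libraries with four specificity codons randomised. Growth was on M9 lacking histidine, with 0.1 mM IPTG and 5 mM 3-AT, for 48 hours at 37°C. Illumina sequencing covered plasmids before and after selection; three replicate libraries were pooled and variants with under 10 reads dropped. A fitness score is the log change in variant-to-wild-type read ratio, rescaled to the cognate and non-cognate references.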

Row | Variant | one-hybrid fitness for binding NBS DNA
1 | TTSN | ≤ 0.2
2 | DLQW | ≤ 0.2
3 | DYWR | ≤ 0.2
4 | QHAN | ≤ 0.2
5 | QHAH | ≤ 0.2
6 | QHAR | 0.523
7 | QHFR | 0.408
8 | QHFS | ≤ 0.2
9 | QHFN | ≤ 0.2
10 | GISW | ≤ 0.2
11 | ACMF | ≤ 0.2
12 | RFMI | ≤ 0.2
13 | EHLG | ≤ 0.2
14 | SCYH | ≤ 0.2
15 | MRMG | ≤ 0.2
16 | RYWT | 0.281
17 | RYPT | ≤ 0.2
18 | RYNT | 0.514
19 | RYKT | 0.604
20 | RYYT | 0.349
21 | RYNP | ≤ 0.2
22 | RYLD | ≤ 0.2
23 | RYVT | 0.229
24 | RYLT | 0.366

Row | Variant | one-hybrid fitness for binding NBS DNA
25 | RYDT | 0.204
26 | RYRT | 0.664
27 | RYLH | ≤ 0.2
28 | LHLS | ≤ 0.2
29 | ILDG | ≤ 0.2
30 | GDTF | ≤ 0.2
31 | TMRI | ≤ 0.2
32 | MQPC | ≤ 0.2
33 | MRDI | ≤ 0.2
34 | WQSY | ≤ 0.2
35 | RYAT | 0.461
36 | RYCG | ≤ 0.2
37 | RYFT | ≤ 0.2
38 | RYAH | ≤ 0.2
39 | RYCT | 0.372
40 | RYCC | ≤ 0.2
41 | TALL | ≤ 0.2
42 | HITC | ≤ 0.2
43 | LYGC | ≤ 0.2
44 | QTWH | ≤ 0.2
45 | QTWT | 0.543
46 | QHWT | 0.375
47 | QHWN | ≤ 0.2
48 | NTRT | ≤ 0.2

Row | Variant | one-hybrid fitness for binding NBS DNA
49 | QTRT | 0.891
50 | QHWD | ≤ 0.2
51 | QTYT | 0.572
52 | DTRT | ≤ 0.2
53 | QTWD | ≤ 0.2
54 | DQMC | ≤ 0.2
55 | HTHS | ≤ 0.2
56 | SPAK | ≤ 0.2
57 | IRFR | ≤ 0.2
58 | WCIR | ≤ 0.2
59 | QTND | 0.227
60 | QCWT | 0.461
61 | QTST | 0.61
62 | QPWT | ≤ 0.2
63 | QTSC | 0.214
64 | QTNP | ≤ 0.2
65 | QTSF | ≤ 0.2
66 | QTNT | 0.71
67 | QSWT | 0.348
68 | QTDT | 0.448
69 | IHPM | ≤ 0.2
70 | MVSY | ≤ 0.2
71 | TTTW | ≤ 0.2
72 | HGWD | ≤ 0.2

Row | Variant | one-hybrid fitness for binding NBS DNA
73 | LSVE | ≤ 0.2
74 | EWQK | ≤ 0.2
75 | GLRI | ≤ 0.2
76 | TRMF | ≤ 0.2
77 | IGRY | ≤ 0.2
78 | TPKT | ≤ 0.2
79 | TCVR | ≤ 0.2
80 | TPVQ | 0.763
81 | TPVT | 0.375
82 | TPKR | 0.351
83 | TTSQ | ≤ 0.2
84 | TPVR | 0.513
85 | TPKQ | ≤ 0.2
86 | TSVQ | ≤ 0.2
87 | TSSQ | 0.493
88 | TCVT | ≤ 0.2
89 | TRSQ | ≤ 0.2
90 | VMCN | ≤ 0.2
91 | SSHR | 0.261
92 | WIIS | ≤ 0.2
93 | QDAC | ≤ 0.2
94 | YRCS | ≤ 0.2
95 | QPDL | ≤ 0.2
96 | QYVG | ≤ 0.2

Row | Variant | one-hybrid fitness for binding NBS DNA
97 | RKCC | ≤ 0.2
98 | HGRR | ≤ 0.2
99 | EGQR | ≤ 0.2
100 | QMVA | ≤ 0.2
101 | QCKA | 0.608
102 | QAVA | ≤ 0.2
103 | QIKA | 0.351
104 | QMKA | 0.596
105 | QHIA | ≤ 0.2
106 | QAKA | 0.521
107 | QHKA | 0.597
108 | QPKA | ≤ 0.2
109 | QMIA | ≤ 0.2
110 | QHVA | ≤ 0.2
111 | QALA | ≤ 0.2
112 | NDTL | ≤ 0.2
113 | YAKI | ≤ 0.2
114 | LRRN | ≤ 0.2
115 | TCKG | ≤ 0.2
116 | WGAS | ≤ 0.2
117 | PPRC | ≤ 0.2
118 | QKPA | ≤ 0.2
119 | QKVA | ≤ 0.2
120 | QLKA | 0.466

Row | Variant | one-hybrid fitness for binding NBS DNA
121 | QKKA | 0.577
122 | QWKA | ≤ 0.2
123 | QSKA | 0.558
124 | QLVA | ≤ 0.2
125 | QLLA | ≤ 0.2
126 | QSVA | ≤ 0.2
127 | AVKE | ≤ 0.2
128 | NQRA | ≤ 0.2
129 | FGAF | ≤ 0.2
130 | QMKG | 0.336
131 | QMKL | 0.262
132 | QMKR | 1.03
133 | QMVR | 0.424
134 | QMVD | ≤ 0.2
135 | QMVP | ≤ 0.2
136 | TAHS | ≤ 0.2
137 | IMVC | ≤ 0.2
138 | HTKM | ≤ 0.2
139 | KTGG | ≤ 0.2
140 | ETHC | ≤ 0.2
141 | RRLQ | 0.209
142 | RRLG | 0.245
143 | RRLR | 0.702
144 | RPDR | ≤ 0.2

Row | Variant | one-hybrid fitness for binding NBS DNA
145 | RRGR | 0.744
146 | RRQK | 0.261
147 | RRGF | ≤ 0.2
148 | RRDR | 0.666
149 | RRQR | 0.765
150 | RRGQ | 0.239
151 | RRQF | 0.221
152 | SFAS | ≤ 0.2
153 | HDCG | ≤ 0.2
154 | DQVR | ≤ 0.2
155 | KNLL | ≤ 0.2
156 | DPPY | ≤ 0.2
157 | PPNW | ≤ 0.2
158 | ARKC | ≤ 0.2
159 | HVNI | ≤ 0.2
160 | HCSE | ≤ 0.2
161 | RRNE | ≤ 0.2
162 | RCER | 0.245
163 | RRRR | 0.904
164 | RRSR | 0.756
165 | RGRR | 0.336
166 | RRER | 0.629
167 | RRSM | 0.311
168 | RRNR | 0.813

Row | Variant | one-hybrid fitness for binding NBS DNA
169 | RERR | ≤ 0.2
170 | RRNG | 0.343
171 | RRSF | ≤ 0.2
172 | RPER | ≤ 0.2
173 | PAQI | ≤ 0.2
174 | TDSA | ≤ 0.2
175 | YSRC | ≤ 0.2
176 | RRHQ | 0.293
177 | RRCF | ≤ 0.2
178 | RRWG | 0.216
179 | RRWK | 0.249
180 | RRHR | 0.771
181 | RRCC | 0.325
182 | RRYR | 0.728
183 | RRHF | 0.207
184 | RRWR | 0.732
185 | RRCR | 0.75
186 | ETHW | ≤ 0.2
187 | GAPL | ≤ 0.2
188 | TTDQ | ≤ 0.2
189 | QPFL | ≤ 0.2
190 | QGKK | ≤ 0.2
191 | MPVQ | ≤ 0.2
192 | KLMT | ≤ 0.2

Row | Variant | one-hybrid fitness for binding NBS DNA
193 | PRPV | ≤ 0.2
194 | TLPW | ≤ 0.2
195 | PPHD | ≤ 0.2
196 | RYTW | ≤ 0.2
197 | QTVL | ≤ 0.2
198 | QCKL | 0.307
199 | QTRL | 0.406
200 | QCRL | 0.401
201 | QMRL | 0.287
202 | QTDL | ≤ 0.2
203 | QTYL | ≤ 0.2
204 | QPRL | ≤ 0.2
205 | DCRL | 0.405
206 | DIRL | ≤ 0.2
207 | DPRL | ≤ 0.2
208 | QTKL | 0.395
209 | DKKC | ≤ 0.2
210 | LTSP | ≤ 0.2
211 | DSLM | ≤ 0.2
212 | GRHR | ≤ 0.2
213 | VANW | ≤ 0.2
214 | RFPW | ≤ 0.2
215 | RCCM | ≤ 0.2
216 | PGLH | ≤ 0.2

Row | Variant | one-hybrid fitness for binding NBS DNA
217 | CHHR | ≤ 0.2
218 | QRYL | ≤ 0.2
219 | QRVL | ≤ 0.2
220 | QRKL | 0.367
221 | FRYF | ≤ 0.2
222 | INML | ≤ 0.2
223 | RHIS | ≤ 0.2
224 | RHHD | ≤ 0.2
225 | RHNH | ≤ 0.2
226 | RHYS | 0.376
227 | RHRN | ≤ 0.2
228 | RHRS | 0.585
229 | RHHS | 0.443
230 | RHRD | ≤ 0.2
231 | RHDS | ≤ 0.2
232 | RHWS | ≤ 0.2
233 | RHHN | ≤ 0.2
234 | RHNS | 0.505
235 | MVLT | ≤ 0.2
236 | QIMY | ≤ 0.2
237 | AMWR | ≤ 0.2
238 | RYEA | ≤ 0.2
239 | SMFC | ≤ 0.2
240 | RFVV | ≤ 0.2

Row | Variant | one-hybrid fitness for binding NBS DNA
241 | KGDK | ≤ 0.2
242 | QSFY | ≤ 0.2
243 | QRAY | 0.516
244 | QCAY | 0.21
245 | QRFY | 0.392
246 | QCFY | 0.213
247 | QSAY | ≤ 0.2
248 | PAFP | ≤ 0.2
249 | VCPS | ≤ 0.2
250 | MCMN | ≤ 0.2
251 | DHRV | ≤ 0.2
252 | QCTQ | ≤ 0.2
253 | QSTM | ≤ 0.2
254 | QRTQ | 0.437
255 | QCTV | ≤ 0.2
256 | QRTG | 0.356
257 | QRTM | 0.414
258 | QSTQ | ≤ 0.2
259 | QRTF | 0.294
260 | QCTM | ≤ 0.2
261 | QRTV | 0.412
262 | QPTV | ≤ 0.2
263 | QRTS | 0.685
264 | ATLR | ≤ 0.2

Row | Variant | one-hybrid fitness for binding NBS DNA
265 | IYRI | ≤ 0.2
266 | AKFY | ≤ 0.2
267 | IYLA | ≤ 0.2
268 | KPSG | ≤ 0.2
269 | GTKT | ≤ 0.2
270 | SIIE | ≤ 0.2
271 | QRTD | 0.259
272 | QRTP | 0.263
273 | QPTH | ≤ 0.2
274 | QRTN | 0.429
275 | QRTC | 0.395
276 | QRTH | 0.57
277 | QPTC | ≤ 0.2
278 | QCTH | 0.295
279 | QCTK | ≤ 0.2
280 | QPTK | ≤ 0.2
281 | QCTC | ≤ 0.2
282 | QRTK | 0.414
283 | LCDV | ≤ 0.2
284 | ANGR | ≤ 0.2
285 | WTTR | ≤ 0.2
286 | MSHC | 0.26
287 | SNER | ≤ 0.2
288 | FAVS | ≤ 0.2

Row | Variant | one-hybrid fitness for binding NBS DNA
289 | FHLT | ≤ 0.2
290 | EFTH | ≤ 0.2
291 | EFTS | ≤ 0.2
292 | QCTY | 0.225
293 | QPTY | ≤ 0.2
294 | EFTN | 0.392
295 | QRTY | 0.519
296 | PRAG | ≤ 0.2
297 | GACS | ≤ 0.2
298 | RHMP | ≤ 0.2
299 | RKMR | 0.577
300 | RTMN | ≤ 0.2
301 | RLMR | 0.341
302 | RKMP | ≤ 0.2
303 | RCMR | 0.461
304 | RTMP | ≤ 0.2
305 | RTMR | 0.503
306 | RHMR | 0.368
307 | RPMR | ≤ 0.2
308 | RKMH | 0.214
309 | RHMN | ≤ 0.2
